G9a inh: G9a (human) methyltransferase inhibition. Potency, µM (series often up to 102 µM), hits mostly inhibitors. Q96KQ7. 350,000 compounds, 8.8% hits. G9a H3K9 monomethylation, AlphaScreen, 2 h; note: nearly all actives have a fitted effect of over 75% in size
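Compounds were preincubated with 20 nM G9a for 15 min, after which biotinylated H3K9 peptide (500 nM) and SAM (20 uM) started a 2 h room-temperature reaction. Monomethylated product was quantified by antibody-based AlphaScreen chemiluminescence.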
BAZ2B inh: BAZ2B (human) inhibition; Q9UIF8; AlphaScreen BAZ2B-H3K14Ac peptide displacement; Potency, µM (top dose mostly 114 µM), actives largely listed as inhibitors; 360,000 compounds, 4.4% hits; note: nearly all actives have a fitted effect of over 60% in size
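BAZ2B 50 nM plus b-H3(5-23)K14Ac 50 nM, PBS pH 7.4/0.01% Tween-20, 30 min RT; compound added (max 110 uM), 30 min RT; streptavidin donor/Ni-chelate acceptor beads 10 ug/mL final, 20 min dark; AlphaScreen read.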
Sfp PPTase inh: blocks B. subtilis Sfp PPTase activity; AID 1490; 310,000 compounds, 3.5% hits; Potency, µM, usual class: inhibitors; Q9F4F7; Biochemical Sfp PPTase activity, qHTS;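 note: the enzyme is Sfp with the accession as filed and its product quenches rhodamine fluorescence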
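After 15 min at room temperature with compound, 15 nM Sfp received 5 uM rhodamine-CoA plus 12.5 uM BHQ-2-ybbR (50 mM Hepes pH 7.6, 10 mM MgCl2). Rate came from the fluorescence difference over 30 min, ex 525/em 598 nm.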
JMJD2A Tudor inh: inhibitors of human JMJD2A Tudor domain | 390,000 compounds, 4.4% hits | AID 504339 | AlphaScreen JMJD2A-Tudor / H3K4me3 peptide binding | Potency, µM (series often up to 114 µM), hits mostly inhibitors; note: nearly all actives have a fitted effect of over 50% in size
Target sequence (O75164 whole entry, looked up, the tested form may be a part): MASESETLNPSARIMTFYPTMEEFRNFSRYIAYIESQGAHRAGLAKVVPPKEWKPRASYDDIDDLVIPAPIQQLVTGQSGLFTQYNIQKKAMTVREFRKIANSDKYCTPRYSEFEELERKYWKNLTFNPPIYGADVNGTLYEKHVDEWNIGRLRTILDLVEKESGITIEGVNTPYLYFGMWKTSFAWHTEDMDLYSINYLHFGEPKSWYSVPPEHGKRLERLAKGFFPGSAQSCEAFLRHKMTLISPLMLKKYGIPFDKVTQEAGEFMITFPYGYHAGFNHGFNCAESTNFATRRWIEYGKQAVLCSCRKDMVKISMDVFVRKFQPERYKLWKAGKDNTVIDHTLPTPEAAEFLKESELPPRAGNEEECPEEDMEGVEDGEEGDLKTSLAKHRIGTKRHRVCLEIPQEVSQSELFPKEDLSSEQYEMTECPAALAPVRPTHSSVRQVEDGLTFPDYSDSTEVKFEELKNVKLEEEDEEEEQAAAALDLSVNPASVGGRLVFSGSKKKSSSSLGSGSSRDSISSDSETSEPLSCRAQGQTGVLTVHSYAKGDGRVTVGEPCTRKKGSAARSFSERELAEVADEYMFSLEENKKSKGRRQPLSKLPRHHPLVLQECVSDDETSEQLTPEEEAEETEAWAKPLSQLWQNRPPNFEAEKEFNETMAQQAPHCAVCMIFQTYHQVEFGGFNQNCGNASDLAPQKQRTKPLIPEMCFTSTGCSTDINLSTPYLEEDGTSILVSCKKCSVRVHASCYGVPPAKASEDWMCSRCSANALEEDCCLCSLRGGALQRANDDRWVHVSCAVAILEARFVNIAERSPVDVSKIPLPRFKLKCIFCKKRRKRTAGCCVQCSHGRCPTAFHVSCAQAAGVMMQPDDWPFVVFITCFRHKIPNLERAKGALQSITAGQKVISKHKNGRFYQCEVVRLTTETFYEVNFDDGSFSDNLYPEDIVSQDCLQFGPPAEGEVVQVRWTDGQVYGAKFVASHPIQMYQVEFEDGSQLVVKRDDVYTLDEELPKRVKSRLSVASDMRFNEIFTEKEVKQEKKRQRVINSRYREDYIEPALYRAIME
HP1b binding inh: HP1-beta chromodomain-methylated histone interaction inhibition | P83916 | AlphaScreen HP1-beta / biotin-H3K9me3 peptide binding | 390,000 compounds, 0.56% hits | Potency, µM (series often up to 114 µM), actives largely listed as inhibitors; note: nearly all actives have a fitted effect of over 70% in size
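HP1-beta protein (50 nM final) preincubated 30 min at room temperature with biotinylated H3(1-18)K9me3 peptide (50 nM) in PBS pH 7.4, 0.01% Tween-20, then compound added for 30 min. AlphaScreen streptavidin donor/nickel chelate acceptor beads (10 ug/mL final), 30 min dark, luminescence read.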
Large screens that a line does not name were inactive. Shown are actives, neighbours in structure and some others; about 12% of the full set was active somewhere. Calls come from the whole dose curve; as a rule, active = well fitted curve in the direction sought with a large enough effect; inconclusive = small, poorly fitted or top-dose-only effect, or another doubt; inactive = no such curve, though single readings can be large; an effect the other way counts as inactive or inconclusive.

CCCCOc1ccc(C2/C(=C(/O)c3ccc4c(c3)CC(C)O4)C(=O)C(=O)N2CCCN2CCOCC2)cc1OC (centres undefined)	G9a inh 56µM, JMJD2A Tudor inh inconclusive
Cc1ccc(-c2nc3ccc(NS(=O)(=O)c4ccccc4)cc3[nH]2)o1	G9a inh inconclusive, BAZ2B inh inconclusive, Sfp PPTase inh 35µM
Cc1cc(C(=O)C(C)OC(=O)c2cnccn2)c(C)n1-c1ccccc1 (centres undefined)	G9a inh 56.2µM, BAZ2B inh 25.1µM, JMJD2A Tudor inh inconclusive (no result: Sfp PPTase inh)
O=C(c1ccc(S(=O)(=O)Cc2ccccc2F)c([N+](=O)[O-])c1)N1CCCCCC1	G9a inh inconclusive
CN(C)c1ccc(CN(CC2CCCO2)C(=O)c2cc3ccccc3o2)cc1 (centres undefined)	G9a inh 6.3µM, BAZ2B inh 10µM, JMJD2A Tudor inh 45µM, HP1b binding inh inconclusive (no result: Sfp PPTase inh)
Cc1cccc(NC(=O)c2cnn(-c3ccc(F)cc3)c2C2CCNCC2)c1C	G9a inh 35µM
CCOC(=O)N1CCC(=NNc2ncc(C(F)(F)F)cc2Cl)CC1	Sfp PPTase inh inconclusive, JMJD2A Tudor inh inconclusive (no result: BAZ2B inh)
Cc1cccc(NC(=O)COc2ccccc2C(=O)NC(C)c2ccccc2)c1 (centres undefined)	Sfp PPTase inh inconclusive (no result: G9a inh)
CCCCCOc1ccc(/C=C/C(=O)Nc2sc(C)c(C)c2C(=O)OCC)cc1OC	G9a inh inconclusive (no result: Sfp PPTase inh)
N#CCCn1c(=O)c(-c2cccs2)nc2cnc(Oc3ccccc3)nc21	none (no result: BAZ2B inh, JMJD2A Tudor inh, HP1b binding inh)
O=[N+]([O-])c1ccc(S(=O)(=O)N/N=C/c2ccsc2)cc1	G9a inh 45µM, BAZ2B inh inconclusive
COc1cc(CN2CCC(C(=O)NC3CCCC3)CC2)ccc1O	G9a inh inconclusive, BAZ2B inh 32µM, JMJD2A Tudor inh inconclusive, HP1b binding inh inconclusive
Cc1cc(OCC(=O)N2CCCCCC2)ccc1[N+](=O)[O-]	none
COC(=O)c1sccc1S(=O)(=O)N1CCN(c2ccc(C(C)=O)cc2)CC1	none (no result: Sfp PPTase inh)
Cc1cc(F)c(Nc2ncnc3cc(OCc4ccccc4)ccc23)cc1O	G9a inh inconclusive (no result: BAZ2B inh, JMJD2A Tudor inh, HP1b binding inh)
CC(C)(C)Sc1ccc(N)nc1	G9a inh 50µM, BAZ2B inh inconclusive
N#C/C(=C\c1ccc(OCc2ccccc2)cc1)C(N)=O	JMJD2A Tudor inh 14.1µM, HP1b binding inh inconclusive
CCN(CC)S(=O)(=O)c1cc(-c2nn(C)c(=O)c3ccccc23)ccc1C	G9a inh inconclusive, BAZ2B inh 50µM, JMJD2A Tudor inh inconclusive
Cc1cccc(CSc2ccc3nnc(CCNS(=O)(=O)c4ccccc4)n3n2)c1	none (no result: Sfp PPTase inh)
CN1C(C(=O)NC(C)(C)C)=CC(c2ccc3c(c2)OCO3)=NS1(=O)=O	G9a inh inconclusive (no result: Sfp PPTase inh)
Cc1ccc(Cl)cc1N1CCN(C(=O)Cc2cn(C)c3ccccc23)CC1	G9a inh 12.6µM, BAZ2B inh inconclusive, JMJD2A Tudor inh inconclusive, HP1b binding inh inconclusive
COc1ccc(C2/C(=C(/O)c3ccc4c(c3)CC(C)O4)C(=O)C(=O)N2CCCN2CCOCC2)cc1OC (centres undefined)	G9a inh inconclusive
C[N+]1(CC(=O)OCCCc2ccccc2)CCOCC1	G9a inh 70.8µM, BAZ2B inh 44.7µM, JMJD2A Tudor inh 50.1µM
CCCCC/C=C\C/C=C\CC1OC1C/C=C\CCCC(=O)O (centres undefined)	none (no result: BAZ2B inh, JMJD2A Tudor inh, HP1b binding inh)
CN(c1ccccc1)S(=O)(=O)c1ccc(NC(=O)c2nc(S(C)(=O)=O)ncc2Cl)cc1	G9a inh 11.2µM, Sfp PPTase inh 28.2µM, JMJD2A Tudor inh inconclusive
CCN(CC)S(=O)(=O)c1ccc(NC(=O)c2cnccn2)cc1	none (no result: G9a inh)
CCOc1ccc(OCC(=O)c2c(O)c3ccccc3oc2=O)cc1	G9a inh 3.16µM, BAZ2B inh 50.1µM, Sfp PPTase inh 28.2µM, JMJD2A Tudor inh 11.2µM, HP1b binding inh inconclusive
CC(=O)c1ccc(OC2C=CC(c3ccc(Cl)cc3)OC2CO)cc1 (centres undefined)	none (no result: G9a inh, BAZ2B inh, JMJD2A Tudor inh, HP1b binding inh)
O=C(NC1CCCC1)C(c1ccncc1)N(C(=O)c1csnn1)C1CCCC1 (centres undefined)	Sfp PPTase inh 56µM
CC(=O)Nc1c(C)nn(-c2ccccc2)c1N1CCC(C(=O)NCc2ccc(Cl)cc2)CC1	none (no result: Sfp PPTase inh)
CCC(C(=O)NCc1ccccc1)n1ncn2c(cc3occc32)c1=O (centres undefined)	G9a inh inconclusive (no result: Sfp PPTase inh)
Cc1cc(C)nc(N/N=C/c2ccccc2)n1	Sfp PPTase inh inconclusive
Oc1ccc(-c2csc(Nc3ncccn3)n2)c(O)c1	Sfp PPTase inh 50µM (no result: BAZ2B inh)
Cc1ccc(CN2CCN(/N=C/c3cc(Br)cc(Br)c3O)CC2)cc1	JMJD2A Tudor inh inconclusive, HP1b binding inh inconclusive
c1ccc(Cn2c(NCc3ccncc3)nc3ccccc32)cc1	none
Cc1cccc(-c2ccc(NC(=O)C3CCN(CC4CC4)CC3)cc2)c1	none (no result: G9a inh)
Cc1cc(C)cc(NC(=O)C2C3C=CC(O3)C2C(=O)O)c1 (centres undefined)	G9a inh inconclusive
O=C(Nc1ccc(-n2cccn2)cc1)C1CCCCN1Cc1cccc2cccnc12 (centres undefined)	BAZ2B inh inconclusive
CC(=O)NC1C(=O)N(CCN2CCOCC2)c2ccc(C)cc21 (centres undefined)	G9a inh 20µM, BAZ2B inh 5µM, Sfp PPTase inh 79µM, JMJD2A Tudor inh 7.1µM, HP1b binding inh inconclusive
Cc1ccc(C)c(C(=O)COC(=O)CNS(=O)(=O)c2ccccc2)c1	G9a inh 71µM
CCOc1ccc(-n2c(Cc3cc(=O)[nH]c(=O)[nH]3)nnc2SCC(=O)NC2CCCC2)cc1	G9a inh inconclusive
COc1ccccc1N1CCN(C(=O)c2cc(S(=O)(=O)N3CCOCC3)ccc2C)CC1	none (no result: Sfp PPTase inh)
CCOC(=O)C(C(=O)N(C)Cc1ccccc1)C1CCCCC1 (centres undefined)	none (no result: G9a inh)
CCCc1[nH]n(-c2ccc([N+](=O)[O-])cc2)c(=O)c1C=NCCCn1ccnc1	BAZ2B inh 50.1µM
CCOC(=O)c1ccc(S(=O)(=O)Nc2cc(C(C)(C)C)no2)cc1	G9a inh inconclusive, Sfp PPTase inh 79µM
CC(=O)c1cc(-c2ccc(F)cc2)n(CC(=O)NC2CCCCCC2)c1C	none (no result: Sfp PPTase inh)
COC(=O)c1cccc(-n2c(CCC(=O)O)ccc2-c2ccc(OC)cc2)c1	G9a inh 18µM, BAZ2B inh inconclusive (no result: Sfp PPTase inh)
CCN(C(=O)CSc1nnc(-c2ccc(F)cc2)n1C)C1CCS(=O)(=O)C1 (centres undefined)	none (no result: G9a inh, BAZ2B inh, Sfp PPTase inh)
Cc1occc1C(=O)NNC(=S)Nc1cccc([N+](=O)[O-])c1	G9a inh 11µM
Cc1ccc2nc(NNC(=O)c3ccc(S(=O)(=O)N4CCc5ccccc5C4)cc3)sc2c1	BAZ2B inh 4.5µM, JMJD2A Tudor inh inconclusive
